Data reported in PubChem BioAssay AID686979 (National Center for Advancing Translational Sciences (NCATS), 2013).
In all, about 420,000 compounds went through this assay and about 50,000 (12%) were called active. About 26% were inconclusive and are not listed. The sample as a whole holds a higher share of actives than the screen did. Unmarked numbers belong to inactive results. The call rests on the fitted dose curve; in most records, active means well fitted inhibition curve with a large enough effect; inconclusive means small, poorly fitted or top-dose-only effect; inactive means flat fitted curve, though single readings scatter.

experiment: qHTS for Inhibitors of human tyrosyl-DNA phosphodiesterase 1 (TDP1): qHTS in cells in presence of CPT; conditions: chicken DT40 Tdp1-/-;hTDP1 cells + 20 nM CPT, ATP luminescence, 48 h; series mostly up to 46.2 µM; activity change, negative = growth inhibition: at the top concentration; further: nearly all actives have a fitted effect of over 55% in size
How it was run: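 Chicken DT40 Tdp1-/- cells stably complemented with human TDP1 were seeded at 400 cells/well in medium containing 20 nM camptothecin, exposed to pin-transferred compounds, and grown at 37 °C for at least 48 hr. Viability was read as ATP luminescence.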
On the % scale 0 is the no-effect control and ±100 the full control effect; potency means the concentration at half of the fitted maximal effect.

SMILES	activity change, negative = growth inhibition	Potency
CC(C)C(NC(=O)C1CCC(C(C)(C)C)CC1)C(=O)NCCCN1CCCCC1 (configuration not stated)	26.4%	
CC(=O)CC[C@@H](C)O[C@@H]1OC(C)[C@H](O)CC1O (some centres not stated)	9.15%	
Cc1ccc(CN2C(=O)CCC2C(=O)NCCCN2CCCCC2C)cc1 (configuration not stated)	-1.28%	
CC(C)NC(=S)Nc1cccc2cnccc12	0.573%	
Oc1ccc(-c2nc3ccccc3nc2-c2ccc(O)cc2O)c(O)c1	-11.8%	
CC(=O)Nc1nc(C)c(-c2csc(Nc3ccc(S(N)(=O)=O)cc3)n2)s1	-24.8%	
O=C(Nc1ccc(-c2nc3cc(NC(=O)c4ccccc4Cl)ccc3o2)cc1)c1ccccc1Cl		7.31 µM (active)
COc1ccc(CNC(=O)Cn2nnc(-c3ccccc3F)n2)cc1	-5.73%	
Cc1ccc(CN2CCN(/N=C/c3ccco3)CC2)c(C)c1	-24%	
O=C(Nc1ccccc1N1CCOCC1)c1ccncc1	-1.96%	
CCCn1c(C(O)c2cc(OC)ccc2OC)nc2ccccc21 (configuration not stated)	-8.68%	
CCOc1cc(CNCCN(C)C)c(Cl)cc1OCC(=O)NCCc1ccccc1	-11.9%	
CC(=O)Nc1ccc(NC(=O)CSc2nnnn2C2CCCCC2)cc1	-18.3%	
CCOC(=O)C1CCN(c2c(Nc3cc(C)cc(C)c3)c(=O)c2=O)CC1		14.6 µM (active)
O=C(Nc1nnc(C2CC2)s1)C1=NN(C2CCS(=O)(=O)C2)C(=O)CC1 (configuration not stated)	6.84%	
COCCNc1nnc(SCC(=O)NNC(=O)c2ccco2)s1	-0.281%	
COc1cc([N+](=O)[O-])ccc1NC(=S)N1CCN(c2ccccn2)CC1	-24.2%	
Cc1ccc(S(=O)(=O)N2CCN(C(=O)Cc3sc(C)nc3-c3ccc(F)cc3)CC2)c(C)c1		18.4 µM (active)
O=C(CC1Oc2ccc(Cl)cc2NC1=O)NCc1ccccc1 (configuration not stated)	-14.1%	
Cc1ccc(S(=O)(=O)N(CC(=O)Nc2ccc(Cl)cc2Cl)c2ccccc2C)cc1		18.4 µM (active)
CCCc1nc(SCC(=O)Nc2ccccc2OC)c2c(=O)n(C)c(=O)n(C)c2n1		14.6 µM (active)
CC(C)(C)NC(=O)COC(=O)c1cc(Cl)ccc1[N+](=O)[O-]	3.17%	
OCCNc1ncnc2oc(-c3ccco3)c(-c3ccco3)c12		12.6 µM (active)
CCCn1c(C)cc(/C=C(\C#N)C(=O)OCC(=O)N(C)c2c(N)n(Cc3ccccc3)c(=O)[nH]c2=O)c1C	-14%	
Oc1ccc(-c2[nH]ncc2-c2nc3ccccc3s2)c(O)c1	-5.33%	
C/C(=N\OCC(=O)Nc1ccc(Br)cc1)c1cccs1	-4.26%	

SMILES	activity change, negative = growth inhibition	Potency
CC(C)Oc1ccc(C(=O)NCC(=O)Nc2ccc3c(c2)CCC3)cc1	-21.7%	
CC(=O)c1cc(C#N)c(N2CC(C)OC(C)C2)nc1C (configuration not stated)	10.4%	
COc1ccc(/C=N/NC(=O)c2ccccc2)cc1OS(=O)(=O)c1ccccc1	-71.7%	
COc1ccc2oc(=O)c(-c3cn4c(n3)sc3cc(OC)ccc34)cc2c1	-1.91%	
CC(=O)c1c(-c2ccccc2)c2ccccc2[nH]c1=O	14.5%	
NC(=O)NC(=O)C(OC(=O)CCNS(=O)(=O)c1ccccc1)c1ccccc1 (configuration not stated)	1.03%	
Cc1ccc(-c2cnc(C(O)c3cccc(C)c3C)[nH]2)cc1 (configuration not stated)	-25.5%	
CCc1cccc(CC)c1NC(=S)Nc1ccc2cn[nH]c2c1	-26.3%	
COc1ccc2c(c1)SC(C)CC2=O (configuration not stated)	-1.56%	
CCCCc1nc2ccccc2c(NC(=O)CN2CCN(C)CC2)c1CCC	-15.1%	
CCC(Oc1ccccc1)C(=O)OCC(=O)Nc1c(C)nn(-c2ccccc2)c1C (configuration not stated)	5.19%	
CC1CCCN(S(=O)(=O)c2ccc(C(=O)Nc3nnc(-c4ccncc4)o3)cc2)C1 (configuration not stated)		11.6 µM (active)
Cc1ccccc1NC(=O)Cn1cc(C(=O)C2CC2)c2ccccc21	-24.4%	
O=S1(=O)CC(N2CCN(CCO)CC2)CN1C1CCCC1 (configuration not stated)	-2.16%	
CCCCNS(=O)(=O)CCNCc1ccccc1OC	-6.55%	
CC(C)c1nnc(NC(=O)C2CC(=O)N(CCc3ccc(F)cc3)C2)s1 (configuration not stated)	7.52%	
Cc1ccc(COc2ccc(/C=N/NC(=O)CN3CCCCC3)cc2)cc1	4.47%	
CCOC(=O)CN1C(=O)C(O)(CC(=O)c2ccccn2)c2ccccc21 (configuration not stated)		5.8 µM (active)
CCOC(=O)C1=C(CNC2CCCCC2)NC(=O)NC1c1cc(C)ccc1C (configuration not stated)		25.9 µM (active)
COc1ccc(S(=O)(=O)N2CCCC2CNC(=O)C(=O)NC2CC2)cc1 (configuration not stated)	7.32%	
CCOc1cc(NC(=S)NCc2ccco2)c(OCC)cc1NC(=O)c1ccco1	-16.1%	
Nc1ccc2c(c1)C(=Cc1cccnc1)c1ccccc1-2	-6.16%	
Cc1nc2ccccc2cc1OCc1ccc(F)cc1		11.6 µM (active)
CC1(NC(=O)CCS(=O)(=O)c2ccc(Cl)cc2)CCS(=O)(=O)C1 (configuration not stated)	7.44%	
O=C1CCCCC1Sc1ccc(Cl)cc1[N+](=O)[O-] (configuration not stated)	-11.8%	
CN(C)C(=O)c1ccc(NC(=O)c2ccccc2-c2ccccc2)cc1	21.7%	
